Results as given in PubChem BioAssay AID720591 (Broad Institute, 2013).
Out of some 1,200 compounds screened, about 60 (5%) were called active. About 1% were inconclusive and are not listed.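 Rule for the calls: active = Decreasing signal and fitted IC50 at most twice the top valid tested dose; inconclusive = Bad fit or a level curve showing 30 to 70% inhibition; inactive = the rest.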 Only a sample is shown. Entries with a potency or affinity are not part of this list.

target: NAD-dependent protein deacylase sirtuin-5, mitochondrial (Homo sapiens) (UniProt Q9NXA8); test: SIRT5 desuccinylase inhibitors, dose response, biochemical, fluorescence imaging, cherry-pick, set 5 (AID 720591); details: Purified SirT5, succinyl-peptide AMC, trypsin-coupled fluorescence; series mostly up to 15 µM; activity change, negative = inhibition: at the top concentration;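 note: 0% = median of neutral control wells and -100% = median of positive control wells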
Sequence (Q9NXA8 whole entry, looked up): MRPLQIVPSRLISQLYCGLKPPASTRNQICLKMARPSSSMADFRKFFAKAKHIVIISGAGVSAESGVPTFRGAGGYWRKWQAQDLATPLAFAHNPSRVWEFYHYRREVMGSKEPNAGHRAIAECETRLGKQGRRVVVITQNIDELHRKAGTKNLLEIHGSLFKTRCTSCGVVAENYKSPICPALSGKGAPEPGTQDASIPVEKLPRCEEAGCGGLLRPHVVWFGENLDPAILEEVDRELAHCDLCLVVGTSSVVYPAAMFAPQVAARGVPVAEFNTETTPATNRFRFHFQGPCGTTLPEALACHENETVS

Activity change, negative = inhibition, inactive:
Cc1cccc(OC(=O)Nc2ccc(C(=O)O)c(O)c2)c1 -32.6%
Cc1ccc(NC(=O)COCC(=O)Nc2ccc(F)cc2)cc1 36%
O=C(Nc1ccccc1C(=O)O)c1cc(S(=O)(=O)Nc2ccccc2)ccc1Cl 15.5%
Cc1cc(NC(=O)CCC(=O)N(CCc2ccccc2)C(C(=O)NC2CCCC2)c2ccco2)no1 (centres undefined) -7.32%
COc1ccc(CCNS(=O)(=O)c2cc3c4c(c2)CC(=O)N4CCC3)cc1 12.3%
Nc1cccc(-c2csc(-n3ncc(C(=O)O)c3C(F)(F)F)n2)c1 -36.1%
O=C(O)c1ccc2c(c1)ncn2C1CCCC1 -11.2%
Cc1ccnc(NC(=O)CCC(=O)N(Cc2ccco2)C(C(=O)NC(C)C)c2ccc(F)cc2)c1 (centres undefined) -23.7%
NNC(=O)Cn1c(-c2ccccc2)cc2ccccc21 11.2%
CC(C)(C)OC(=O)N(CCc1ccccc1)Cc1ccc(OCc2cccc(NC(=O)C3CC3)c2)cc1 11.2%
COc1ccc(CCNC(=O)[C@H](C)NC(=O)N2CCn3c2nc2ccccc23)cc1OC 8.92%
Cc1ccccc1CN1CCN(Cc2ccc3cccc(F)c3n2)CC1CCO (centres undefined) -26.9%
CNCc1cc(Br)c(OCC(=O)Nc2ccccc2OC)c(OC)c1 12.6%
COc1ccc(CC(=O)Nc2ccc(C(=O)NCC(C)C)cc2)cc1 8.8%
COc1cccc(NC(=O)c2ccccc2)c1 -3.36%
Cc1cc2nc(CSc3ccccc3)cc(=O)n2[nH]1 -15.6%
CCCCCCCCN1[C@@H](CC(=O)O)c2cc(C(F)(F)F)ccc2S1(=O)=O -14.3%
Cc1c(Cc2ccc3c(c2)OCO3)sc(NC(=O)c2ccccc2)c1C(N)=O -11.1%
Cc1cccc2nc(CSc3ccc(Cl)cc3)cn12 36.8%
Clc1ccc2nc(CSc3ccccc3)cn2c1 17%
Cc1cccc(N(C(=O)c2snc(C(N)=O)c2N)C(C(=O)NCC2CCCO2)c2ccc3ncccc3c2)c1 (centres undefined) 4.66%
O=S(=O)(NCc1ccc2c(c1)OCO2)c1ccccc1F 4.96%
Cc1cccc(Cl)c1NC(=O)NCCCN1CCCCC1C (centres undefined) -21.1%
CCN(CC)c1ccc(S(=O)(=O)N2CCOCC2)cc1NC(=O)Nc1ccccc1 -11.5%
Cc1ccc(S(=O)(=O)N2CCOCC2)cc1NC(=O)CSc1nnc2n1CCCCC2 -29.9%
CCOC(=O)C(N)CSC1CC(=O)N(c2ccc(OCC)cc2)C1=O (centres undefined) -18.2%
CCOc1ccc(CN2CCN(C(=O)c3cccc(F)c3)CC2)cc1 8.06%
CCc1nnc(NC(=O)CCC(=O)N2CCN(c3cc(C)ccc3C)CC2)s1 8.84%
Cc1cccc(N2CCN(C(=O)c3ccc4nc[nH]c4c3)CC2)c1C -1.76%
CC1(C(=O)NS(=O)(=O)c2ccccc2Cl)CCN1C(=O)Cc1cccc2ccccc12 (centres undefined) 31.4%
COc1cc(C(C)=O)ccc1OC(=O)CN1C(=O)c2ccccc2C1=O 11.6%
Cc1c(C(=O)c2ccc(N(C)C)cc2)c2ccccn2c1CCC#N -5.98%
CCc1nonc1NC(=O)c1oc2ccc(Cl)cc2c1C 9.41%
COc1ccc2c(c1)C(=O)O[C@@H](c1ccccc1)C[C@@H](O)C(=O)CC2 5.6%
CCOc1ccc(OCC)c(NC(=O)C2CCCN(C(=O)c3ccc(Cl)cc3)C2)c1 (centres undefined) -9.86%
COc1ccc(OC)c(NC(=O)CSc2nnc(CNC(=O)c3cccs3)o2)c1 13%
COc1ccc(C(=O)OC(C)C(=O)NCC2CCCCC2)cc1S(=O)(=O)N1CCOCC1 (centres undefined) -28.7%
CCC(=O)Nc1cccc(-c2cc3ccccc3oc2=O)c1 7.85%
COc1cc2cc(C#N)c(SCC(=O)Nc3cc(C)on3)nc2cc1OC -3.85%
Cc1ccc(CNC(=O)CCCCCNC(=O)N2CCn3c2nc2ccccc23)cc1 -20.1%
O=C(NC1CCCCC1)c1ccc(S(=O)(=O)c2ccccc2)cc1 -29.3%
CCOC(=O)C1CCN(C(=O)Cn2cc(C(=O)OC)c3ccccc32)CC1 -21.2%
COc1ccc(NC(=O)CN2CCN(c3ccccn3)CC2)cc1Cl 5.95%
COc1ccc(-c2csc3nc(C(C)C)oc(=O)c23)cc1OC -30.7%
C=C(C)COc1ccc(-c2ncncc2-c2ccc(OC)cc2)c(O)c1 4.58%
Cn1cc(C(=O)NCCc2ccccc2)c(=O)c2cc(S(=O)(=O)N3CCOCC3)ccc21 3.07%
CC(C)c1ccccc1NC(=O)c1cnccn1 -32.5%
O=C(c1ccccc1)c1coc2ccc(O)c(Cl)c12 -19.4%
O=C(O)CCC(=O)Nc1ccc(-c2nc3ccc(C(=O)c4ccccc4)cc3[nH]2)cc1 -28.6%
Nc1nc(-c2ccc(C(=O)O)cc2)cs1 -22.5%
CC(C)(C)C(=O)Oc1cccc(Nc2ncnc3ccccc23)c1 -14.3%
Cc1ccc(S(=O)(=O)NCC(=O)OCC(=O)NCc2ccc(F)cc2)cc1 -17%
Cc1nnc(SCC(=O)Nc2ncc3c(n2)CC(c2ccccc2)CC3=O)s1 (centres undefined) -14%
Cc1ccc(S(=O)(=O)Nc2ccc(N(C)C)cc2)cc1 -8.19%
COc1ccc(N2CC(NC(=O)N3CCc4ccccc43)CC2=O)cc1OC (centres undefined) -30%
CN(C)CCOC(=O)NCC12CC3CC(CC(C3)C1)C2 -14.8%
C[C@@H]1CN([C@@H](C)CO)C(=O)CCCn2nncc2CO[C@H]1CN(C)C(=O)C1CCCCC1 -4.24%
CCCCCCN1C[C@@H](O)[C@H](n2cc(COC(=O)c3ccccc3)nn2)C[C@@H]1c1ccc(C)cc1 11.7%
C[C@H]1COc2cc(NCCO)ccc2S(=O)(=O)N1 19.8%
Cc1ccc(S(=O)(=O)N2C[C@@H]3CCCC[C@@H]3[C@@H](C)[C@H]2c2cn(Cc3ccccc3)c3ncccc23)cc1 14.3%
CCOc1ccccc1NC(=O)CN1c2cccc3cccc(c23)S1(=O)=O 12.7%
Nn1c(C2CCC2)nc2cc(Cl)ccc2c1=O -25.2%
CCC(C)C(CO)NCCCn1cnc2c(SC)ncnc21 (centres undefined) 4.95%
Cc1nc(NC(=O)c2cc3ccccc3o2)sc1C 7.97%
Cc1csc(NC(=O)c2cc3ccccc3o2)n1 12.3%
Cc1ccc(OCCNC(=O)C2CCCCC2)cc1 7.97%
Cc1cc(C)c2c(CN3CCOCC3)cc(=O)oc2c1 2.2%
COc1ccc(CNC(=O)CCn2ccc3cc(S(=O)(=O)N4CCCC4)ccc32)cc1 -22.9%
COc1ccc(CN(C(=O)c2ccco2)c2ccccc2)cc1 13.5%
COc1ccc(CN(C(=O)c2ccco2)c2ccc(C)cc2)cc1OC -33.2%
CN1C(=O)[C@H]2[C@@H](C3CC3)N3C(=O)CN(CCO)C(=O)[C@@]3(Cc3ccccc3)[C@H]2C1=O -16.4%
CCOc1ccc(-c2noc(CCCC(=O)NC3CCCC3)n2)cc1OC 1.29%
CCCCCNC(=O)C(c1cc2ccccc2o1)n1c(=O)c(-c2ccccc2)nc2ccccc21 (centres undefined) -20.3%
COc1ccc(CCNC(=O)COC(=O)CCC(=O)c2ccc(F)cc2)cc1OC 16.3%
CCCCCCNC(=O)c1ccc(Br)o1 2.66%
COc1cc(C(=O)NCC2(N(C)C)CCCCC2)ccc1OCc1ccccc1 5.49%
Cn1c(NCCCO)nc2c1c(=O)n(Cc1ccccc1F)c(=O)n2C 5.2%
CC(=O)c1cc(-c2ccc(F)cc2)n(CCC(=O)NC(C)(C)C)c1C 40.1%
COC(CNC(=O)CC1C(=O)N(Cc2ccccc2)C(C)c2nc3ccccc3n21)OC (centres undefined) 16.8%
CCCCNC(=O)C[C@@H]1C[C@@]2(C(=O)OC)CC(C)(C)CC=C2N(Cc2ccco2)C1=O 2.48%
Cc1ccc(S(=O)(=O)N2C[C@@H](C)[C@]3(C2)[C@H](O)[C@H](OC(=O)NCc2ccco2)C[C@H]2C(=O)N(c4ccccc4)C(=O)[C@H]23)cc1 -12.3%
OC[C@@H]1CN(Cc2cccs2)C[C@H](n2cnc3c(Nc4ccccc4)ncnc32)O1 1.28%
CCc1cc2c(=O)c(-c3nc4ccccc4n3C)coc2c(CN2CCCCC2)c1O 32.2%
Cc1ccc(NC(=O)c2ccc3c(c2)CCN3S(C)(=O)=O)cc1 11.9%
Cc1cc(C)cc(N(C(=O)CCC(=O)Nc2cc(C)on2)C(C(=O)NC2CCCC2)c2ccco2)c1 (centres undefined) -2.73%
COc1ccc(CC(=O)NCC2CCCN(Cc3ccc(OC(F)(F)F)cc3)C2)cc1 (centres undefined) -23.7%
CCOC(=O)C(Cc1ccc(NC(C)=O)cc1)N1C(=O)c2ccccc2C1=O (centres undefined) -8.71%
O=C(OCC(=O)N1CCCC1)c1cc(Br)ccc1Cl -18.6%
COc1ccccc1-c1cc(C(=O)NC(C)C)no1 -1.51%
Oc1ccc(-c2n[nH]c(C(F)(F)F)c2-c2ccccc2)c(O)c1 -7.08%
CC1c2nc3ccccc3n2C(CC(=O)NC2CC2)C(=O)N1Cc1ccccc1 (centres undefined) 4.72%
Cn1c(=O)[nH]c(=O)c2c1nc(N1CCNCC1)n2Cc1ccccc1 15.6%
Cc1ccc(Cn2c(N3CCN(C)CC3)nc3c2c(=O)[nH]c(=O)n3C)cc1 -22.3%
Oc1ccc(-c2nccc(-c3ccc(Cl)cc3Cl)n2)cc1 -31.7%
Cc1ccc(-c2nc3c(Cl)cc(C(F)(F)F)cn3c2Cc2cccc(F)c2)cc1 6.86%
CC(=O)c1cccc(NC(=O)CCS(=O)(=O)c2ccc(Br)s2)c1 -17.1%
O=C(Nc1ccc2c(c1)OCCO2)C(c1ccnc2ccccc12)N1CCN(c2ccc(F)cc2)CC1 (centres undefined) 18.7%
C=CC[C@H](CC(=O)N(CCO)Cc1ccccc1)C(=O)N[C@@H](COC(=O)[C@H](CC=C)CC(=O)OC(C)(C)C)Cc1c[nH]c2ccccc12 17%
CSc1nc(N)nc2c1ncn2CC(=O)NCC1CCCO1 (centres undefined) 5.49%
O=C(NCc1ccc(F)cc1)C1CC(=O)N(C2CCCCC2)C1 (centres undefined) -24.7%
Cc1cc(C)c(NC(=O)CN(C)C(=O)CNC(=O)c2cccs2)c(C)c1 -17.8%
O=C(Nc1ccccc1Cl)c1cccs1 -20.1%
COc1ccccc1CCNS(=O)(=O)c1cc2c3c(c1)C(C)C(=O)N3CCC2 (centres undefined) -29.6%
COc1ccc(Nc2oc(-c3ccco3)nc2S(=O)(=O)c2ccc(F)cc2)cc1 -8.04%
